Test systems include SK-MEL-2 melanoma; EKVX NSCLC; SN12C renal; UO-31 renal; TK-10 renal; ACHN renal; CAKI-1 renal; A498 renal; CCRF-CEM leukemia; MOLT-4 leukemia; SR leukemia; RPMI-8226 leukemia; OVCAR-8 ovarian; OVCAR-5 ovarian; OVCAR-4 ovarian; SK-OV-3 ovarian; IGROV1 ovarian; OVCAR-3 ovarian; HS 578T breast; NCI/ADR-RES ovarian.
Assay in all cases: NCI-60 one-dose screen, 48 h (100 = growth as untreated, 0 = no growth, -100 = all killed)
Common to all, as to conditions: 10 µM unless noted

About 83,000 compounds went through this panel and 20% of them were active in at least one assay; those are over-represented in the sample as a whole.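 Results are percent growth after 48 hours of single-concentration exposure. 100 means growth as in untreated cells, lower positive values show inhibition; negative values down to -100 show cell death.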 Unmarked numbers belong to inactive results. The source made the active and inactive calls. How the source made its calls: active means growth percent below 10; inactive means the rest.

Regarding `Cn1c(NCCc2ccc(O)c(O)c2)nc2c1c(=O)n(Cc1ccc(Cl)c(Cl)c1)c(=O)n2C`, the growth is 91.2% in the test with SK-MEL-2 melanoma; 81.2% with EKVX NSCLC; 71.5% in the test with SN12C renal; 34% in the test with UO-31 renal; 65.9% with TK-10 renal; 41.8% with ACHN renal. The growth was 62.8% with CAKI-1 renal; 98.4% in the test with A498 renal; 17.8% in the test with CCRF-CEM leukemia; 11.8% in the test with MOLT-4 leukemia; 56% in the test on SR leukemia; 19.1% in the test with RPMI-8226 leukemia. Further, the growth in the test with OVCAR-8 ovarian was 74.4%; with OVCAR-5 ovarian, 83.1%; in the test on OVCAR-4 ovarian, 52.8%; with SK-OV-3 ovarian, 81%; in the test on IGROV1 ovarian it was 32%; with OVCAR-3 ovarian, 64.9%. In addition, the growth is 75.6% in the test on HS 578T breast and 77.3% in the test on NCI/ADR-RES ovarian.

On to `CC(=O)Nc1ccc(-n2c(O)c(/C=N/NC(=O)Cc3ccccc3Nc3c(Cl)cccc3Cl)sc2=S)cc1`, for which the growth with SK-MEL-2 melanoma is 113%; with EKVX NSCLC it was 100%; in the test on SN12C renal, 104%; in the test with UO-31 renal it was 84.1%; with TK-10 renal, 112%; in the test with ACHN renal, 99.1%. Also, the growth in the test on CAKI-1 renal is 84.9%; in the test on A498 renal, 97.1%; with CCRF-CEM leukemia it was 96.7%; in the test on MOLT-4 leukemia, 94.2%; in the test with SR leukemia, 72.9%; in the test with RPMI-8226 leukemia it was 106%. The growth with OVCAR-8 ovarian is 91.7%; with OVCAR-5 ovarian, 114%; with OVCAR-4 ovarian, 105%; in the test on SK-OV-3 ovarian, 111%; in the test on IGROV1 ovarian it was 96.7%; in the test on OVCAR-3 ovarian it was 116%. Further, the growth with HS 578T breast is 92.5%; with NCI/ADR-RES ovarian, 101%.

`CC[C@]1(O)C[C@@H]2CN(CCc3c([nH]c4ccccc34)[C@@](C(=O)OC)(c3cc4c(cc3OC)N(C)[C@H]3[C@@](O)(C(N)=O)[C@H](O)[C@]5(CC)[C@@H]6C[C@@H]6CN6CC[C@]43[C@@H]65)C2)C1`: the growth in the test on SK-MEL-2 melanoma is 22.4%; in the test with EKVX NSCLC, 41.1%; with SN12C renal it was 27.6%; in the test on UO-31 renal, 50%; in the test on TK-10 renal, 53.5%; with ACHN renal, 33%. Moreover, the growth is 32.8% with CAKI-1 renal; -7.44% (active) with A498 renal; 17.7% with CCRF-CEM leukemia; 17.1% in the test with MOLT-4 leukemia; 12.1% in the test on SR leukemia; 13.8% with RPMI-8226 leukemia. For the same compound, the growth in the test on OVCAR-8 ovarian is 15.9%; with OVCAR-5 ovarian, 52.2%; with OVCAR-4 ovarian it was 52%; in the test on SK-OV-3 ovarian, 14.8%; in the test on IGROV1 ovarian, 36.5%; in the test on OVCAR-3 ovarian, 6.81% (active). Besides, the growth in the test with HS 578T breast is 30.2%; in the test on NCI/ADR-RES ovarian it was 9.52% (active).

For `O=C1c2cc3c(cc2-c2c1c1ccc(F)cc1c(=O)n2C[C@H](O)[C@@H](O)[C@H](O)CO)OCO3`, the growth is -27.2% (active) in the test with SK-MEL-2 melanoma; 13% in the test with EKVX NSCLC; 4.69% (active) in the test with SN12C renal; -21.3% (active) with UO-31 renal; -0.938% (active) with TK-10 renal; -42.9% (active) with ACHN renal. Moreover, the growth with CAKI-1 renal is -7.09% (active); in the test with A498 renal, -78.8% (active); in the test on CCRF-CEM leukemia it was 5.88% (active); with MOLT-4 leukemia, -6.28% (active); in the test on SR leukemia it was 0.151% (active); in the test with RPMI-8226 leukemia, -0.286% (active). Further, the growth was 0.0181% (active) with OVCAR-8 ovarian; -29.8% (active) in the test on OVCAR-5 ovarian; 15.4% in the test on OVCAR-4 ovarian; -20.8% (active) in the test on SK-OV-3 ovarian; 17.7% with IGROV1 ovarian; -20.3% (active) in the test on OVCAR-3 ovarian. For the same compound, the growth in the test with HS 578T breast was 0.229% (active); in the test with NCI/ADR-RES ovarian it was 4.78% (active).

`O=C1Nc2c(ccc(Cl)c2Cl)/C1=C\c1ccc(C(F)(F)F)cc1`: the growth is 91.4% in the test on SK-MEL-2 melanoma; 55.2% in the test on EKVX NSCLC; 79.7% in the test with SN12C renal; 57.9% with UO-31 renal; 96.4% in the test on TK-10 renal; 86.5% in the test with ACHN renal. Besides, the growth is 65.9% with CAKI-1 renal; 102% with A498 renal; 6.78% (active) with CCRF-CEM leukemia; 44.3% in the test on MOLT-4 leukemia; 104% with SR leukemia; 62.8% with RPMI-8226 leukemia. The growth is 85.1% with OVCAR-8 ovarian; 83.9% with OVCAR-5 ovarian; 75.1% in the test on OVCAR-4 ovarian; 88.2% with SK-OV-3 ovarian; 54.1% in the test on IGROV1 ovarian; 68.2% in the test on OVCAR-3 ovarian. For the same compound, the growth in the test with HS 578T breast is 63.9%; in the test with NCI/ADR-RES ovarian, 85.8%.

Take `CC1=C/C(=C(\c2ccc(N(C)C)cc2)c2ccc([N+](C)(C)C)cc2)C=CC1=[N+](C)C`: the growth was 110% with SK-MEL-2 melanoma; 54.8% in the test on EKVX NSCLC; 50.9% in the test with SN12C renal; 96.1% in the test on UO-31 renal; 90% in the test on TK-10 renal; 78.1% in the test with ACHN renal. Also, the growth was 99.2% with CAKI-1 renal; 81.9% in the test on A498 renal; 85.8% in the test with CCRF-CEM leukemia; 106% in the test on MOLT-4 leukemia; 60.8% in the test with SR leukemia; 2.54% (active) with RPMI-8226 leukemia. Also, the growth was 36.2% with OVCAR-8 ovarian; 115% in the test on OVCAR-5 ovarian; 89.3% with OVCAR-4 ovarian; 94% in the test with SK-OV-3 ovarian; 94.4% in the test on IGROV1 ovarian; 86.6% with OVCAR-3 ovarian. Also, the growth in the test on NCI/ADR-RES ovarian was 100%.

`Cc1cc(C)nc(SC2=C(Nc3cccc(Cl)c3)C(=O)N(Cc3ccccc3)C2=O)n1`: the growth with SK-MEL-2 melanoma is 75.9% [30 µM]; in the test with EKVX NSCLC it was 56% [30 µM]; in the test on SN12C renal, 71.9% [30 µM]; in the test on UO-31 renal, 34% [30 µM]; with TK-10 renal, 97.2% [30 µM]; with ACHN renal, 68.2% [30 µM]. The growth was 66% [30 µM] in the test on CAKI-1 renal; 67.2% [30 µM] in the test with A498 renal; 26.2% [30 µM] in the test on CCRF-CEM leukemia; 7.17% [30 µM] (active) in the test on MOLT-4 leukemia; 28.8% [30 µM] with SR leukemia; 23.3% [30 µM] in the test on RPMI-8226 leukemia. The growth in the test with OVCAR-8 ovarian was 52.5% [30 µM]; with OVCAR-5 ovarian, 107% [30 µM]; in the test on OVCAR-4 ovarian, 61.9% [30 µM]; in the test with SK-OV-3 ovarian, 113% [30 µM]; with IGROV1 ovarian, 43.3% [30 µM]; with OVCAR-3 ovarian, 68.6% [30 µM]. For the same compound, the growth with HS 578T breast was 97.8% [30 µM]; in the test with NCI/ADR-RES ovarian, 55.5% [30 µM].

The values above are taken from PubChem BioAssay (NCI).
